Screening data as filed in PubChem.
Six1-Eya2 blk: Six1/Eya2 interaction inhibition. Q15475+O00167. AlphaScreen GST-Six1/His-Eya2 binding, biochemical; stronger effect = lower value. activity change, % (test concentration not listed). hit rate 0.56% among 360,000. AID 651725; in the data active = activity change below about -65%; inconclusive = mostly about -30% to -63%; note: % is set by controls: 0 for no effect and ±100 for the full control effect
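GST-Six1 + His-Eya2 (5X stock: 250/500 nM); Tris pH 8.0, 300 mM NaCl, 0.05% BSA, 0.02% Tween 20; GSH donor/Ni acceptor beads; 1 h 37 °C dark; AlphaScreen readout.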
JMJD2A Tudor inh: JMJD2A Tudor domain (human) inhibition; O75164; AlphaScreen JMJD2A-Tudor / H3K4me3 peptide binding; Potency, µM (highest dose often 114 µM), without a hit: at the highest dose activity change, negative = inhibition, actives largely listed as inhibitors; hit rate 4.4% among 390,000; note: potency is the fitted concentration of half-maximal effect; % is set by controls: 0 for no effect and ±100 for the full control effect; nearly all actives have a fitted effect of over 50% in size
HP1b chromo inh: HP1-beta chromodomain-methylated histone interaction inhibition; P83916; AlphaScreen HP1-beta / biotin-H3K9me3 peptide binding; Potency, µM (series often up to 114 µM), for inactives: at the highest dose activity change, negative = inhibition, hits mostly inhibitors; hit rate 0.56% among 390,000; note: potency is the fitted concentration of half-maximal effect; nearly all actives have a fitted effect of over 70% in size
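AlphaScreen: HP1-beta (50 nM) preformed 30 min with biotin-H3(1-18)K9me3 peptide (50 nM) in PBS pH 7.4, 0.01% Tween-20. Compound added for 30 min at RT, then streptavidin donor/nickel chelate acceptor beads (10 ug/mL) for 30 min.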
TDP1 block: blocks human tyrosyl-DNA phosphodiesterase 1. Q9NUW8. Potency, µM (titrated, usually from 130 µM), without a hit: top-dose activity change, negative = inhibition, usual class: inhibitors. hit rate 0.28% among 350,000. recombinant TDP1, AlphaScreen DNA substrate cleavage. AID 485290; note: potency is the fitted concentration of half-maximal effect; % is set by controls: 0 for no effect and ±100 for the full control effect; nearly all actives have a fitted effect of over 40% in size
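Here, a 5' biotin and 3' phosphotyrosine-FITC DNA oligonucleotide reports Tdp1 activity: intact substrate bridges AlphaScreen beads, while cleavage leaves a 3' phosphate and drops signal. All incubations at room temperature.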
CtBP-E1A inh: inhibitors of CtBP/E1A interaction; activity change, % (test concentration not listed); AlphaScreen GST-E1A/His-CtBP binding, 1536-well; stronger effect = lower value; hit rate 0.49% among 340,000; in the data active = activity change below about -65%; inconclusive = mostly about -30% to -63%; note: % is set by controls: 0 for no effect and ±100 for the full control effect
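Steps: dispense buffer (Tris pH 8.0, NaCl 300 mM, TCEP 1 mM, BSA, Tween 20); add 5X protein mix (GST-E1A, His-CtBP, 125 nM each); pin 23 nL compound; 2 h at 37 °C, dark; add 5X beads (50 ug/mL); 1 h; read.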
BAZ2B block: inhibitors of human BAZ2B bromodomain | Potency, µM (highest dose often 114 µM), without a hit: at the top dose activity change, negative = inhibition, most hits filed as inhibitors | Q9UIF8 | hit rate 4.4% among 360,000 | AlphaScreen BAZ2B-H3K14Ac peptide displacement; note: potency is the fitted concentration of half-maximal effect; % is set by controls: 0 for no effect and ±100 for the full control effect; nearly all actives have a fitted effect of over 60% in size
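AlphaScreen luminescence quantifies BAZ2B engagement of H3K14Ac peptide; the protein and biotinylated peptide are both at 50 nM final, buffer PBS pH 7.4 with 0.01% Tween-20, all steps at room temperature.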
An asterisk follows results filed as active; ? = inconclusive; · = no result given; [ ] = dose if it differs, or a comment. The list is not random: actives were taken first. Their share in the collection is about 5.3%. Unless noted, calls come from the whole dose curve; as a rule, active = well fitted inhibition curve with a large enough effect; inconclusive = small, poorly fitted or top-dose-only effect; inactive = no such curve, though single readings can be large or run the other way.

SMILES | Six1-Eya2 blk | JMJD2A Tudor inh | HP1b chromo inh | TDP1 block | CtBP-E1A inh | BAZ2B block
Cc1cccc(/C=C2\CS/C(=C\c3cccc(C)c3)C2=O)c1 | -1 | ? | ? | 1% | -1 | 50µM*
CCOc1ccccc1-n1nnnc1SCC(=O)NC(=O)NCc1ccco1 | -12 | ? | -1% | 1% | 3 | 50µM*
CCOC(=O)N/N=C/c1ccc(N(CC)CC)cc1O | -13 | -36% | -20% | 8% | -5 | ?
O=C(N/N=C/c1ccncc1)c1cc2ccccc2cc1O | -6 | -33% | 27% | 7% | -3 | -30%
CC(C)C[C@H](NC(=O)[C@@H]1CCC(=O)N1)C(=O)N[C@@H](Cc1ccc(O)cc1)C(=O)N[C@@H](CCC(=O)O)C(=O)N[C@@H](CC(N)=O)C(=O)N[C@@H](CCCCN)C(=O)N1CCC[C@H]1C(=O)N[C@@H](CCCN=C(N)N)C(=O)N[C@@H](CCCN=C(N)N)C(=O)N1CCC[C@H]1C(=O)N[C@@H](Cc1ccc(O)cc1)C(=O)O | · | · | · | 9% | · | ·
COc1ccc(CC(=O)N(C)CC(=O)Nc2ccccc2SC)cc1 | 0 | 28µM* | -6% | -14% | 3 | 2%
CCOC(=O)C1CCCCN1Cc1ccc(OC)c(OC)c1 (stereo not drawn) | -4 | 20µM* | ? | -14% | 0 | 56µM*
CC[C@H](C)[C@H](NC(=O)[C@H](C)NC(=O)[C@@H](N)C(C)C)C(=O)N[C@H](C(=O)N[C@H](C(=O)N[C@@H](CC(C)C)C(=O)N[C@H](C(=O)N[C@@H](CCCCN)C(=O)O)C(C)C)C(C)C)[C@@H](C)O | · | · | · | 11% | · | ·
CCOc1cc(Br)c(C2C(C(=O)OC)=C(C)NC3=C2C(=O)c2ccccc23)cc1OCC (stereo not drawn) | · | -30% | -25% | · | · | 32µM*
COc1ccc(C2C(C#N)=C(N)Oc3c2oc(CO)cc3=O)c(OC)c1OC (stereo not drawn) | -2 | 11µM* | 16% | 3% | -6 | 12%
Cc1ccc(O)c(C=Nc2cc(C)ccc2O)c1 | 1 | -24% | 15% | 8% | -3 | -8%
CC(C)C(C(=O)Nc1sc2c(c1C#N)CCCCC2)N1C(=O)c2ccccc2C1=O (stereo not drawn) | -22 | -28% | 11% | 8% | -18 | 50µM*
CSc1ccccc1C(=O)Nc1c(C)cccc1C | -5 | -4% | 28% | · | 0 | -12%
CCOc1ccccc1NC(=O)CN1C(=O)CC(c2ccc(OC)c(OC)c2)Sc2ccccc21 (stereo not drawn) | · | -22% | 22% | 3% | · | -19%
C#CCOCCOCCOCCNc1nc(N2CCN(C(=O)[C@H](CCCCN)n3cc(CN)nn3)CC2)nc(N2CCN(C(=O)[C@H](CC(N)=O)n3cc(C(N)[C@H](C)CC)nn3)CC2)n1 (stereo partly drawn) | -7 | 40µM* | 15% | · | -1 | ·
O=C(O)c1cccc(NC(=S)N/N=C/c2ccccc2OCc2cccc(Br)c2)c1 | -15 | 50µM* | ? | · | 0 | 45µM*
Cc1ccc(C(=O)NC(=S)NNC(=O)COc2ccccc2C)cc1 | 10 | 22µM* | -14% | 9% | -3 | 4%
COc1ccc(C(=O)NC(=S)NNC(=O)COc2ccccc2)cc1 | -2 | -31% | ? | 8% | -6 | 13%
Cc1ccc2nc(-c3cc(N)cc(N)c3)oc2c1 | -13 | ? | -30% | 11% | -12 | 50µM*
COc1ccc(CN2CCN(C(=O)c3ccccc3C(=O)c3ccccc3)CC2)cc1F | -11 | · | · | · | 0 | ·
Cn1nnc2c(N3CCN(c4cccc(Cl)c4)CC3)ncnc21 | · | -15% | 1% | 5% | · | -1%
Cc1ccc(-c2csc(N3CCN(c4cc5c(cc4Cl)nc(-c4ccncc4)n5CCN4CCCCC4)CC3)n2)cc1 | -13 | ? | -5% | · | · | ?
CN(Cc1ccccc1)CC(O)COc1ccc(CNCc2nccn2C)cc1 (stereo not drawn) | -15 | -15%[11.4 µM] | 14% | 9% | · | 56µM*
COc1cc(CN2CCN(Cc3ccc(SC)cc3)CC2)cc(OC)c1O | 7 | 0.89µM* | 25µM* | -4% | -7 | 50µM*
CCOc1cc(/C=C2/C(=O)NN(c3cccc(Cl)c3)C2=O)ccc1O | 13 | ? | -18% | 12% | 10 | 35µM*
SMILES | Six1-Eya2 blk | JMJD2A Tudor inh | HP1b chromo inh | TDP1 block | CtBP-E1A inh | BAZ2B block
CCN(CC)S(=O)(=O)c1cccc(C(=O)Nc2sc3c(c2C#N)CCC(C)C3)c1 (stereo not drawn) | · | -16% | 25% | 3% | · | -20%
Cc1ccccc1Nc1n[nH]c(=S)s1 | -2 | · | · | · | -6 | ·
Cc1c(C(=O)Nc2ccc(Br)cc2F)sc2ncnc(N(C)C3CCCCC3)c12 | · | -14% | 20% | 3% | · | 0%
Fc1ccc2c(c1)-c1c(cnc3cc(-c4ccc(Cl)cc4)nn13)CO2 | · | -4% | 23% | 3% | · | -2%
O=C(Nc1ccc([N+](=O)[O-])c(NC(=O)C2CCCO2)c1)C1CCCO1 (stereo not drawn) | 28 | -15% | 6% | -3% | 34 | -6%
Cc1ccc(S(=O)(=O)NN2CCCCCC2)cc1 | 5 | · | · | · | -2 | ·
COC(=O)C1=C(C)NC2=C(C(=O)c3ccccc32)C1c1cccc(OC)c1 (stereo not drawn) | -13 | -23% | -2% | · | · | -37%
CCOc1ccc(OCC)c(NS(=O)(=O)c2cccc3nsnc23)c1 | -12 | ? | ? | 12% | -9 | 50µM*
Cc1cccc(N=C2NC(=O)/C(=C/c3cccnc3)S2)c1C | 3 | -26% | 6% | 7% | · | -18%
Nc1ccc(S(=O)(=O)N2CCCN(S(=O)(=O)c3ccc4c(c3)OCCO4)CC2)cc1 | · | 89µM* | · | 1% | · | ·
COc1cccc(NC(=O)c2csc3c2CCCCC3)c1 | · | 4% | 56% | -9% | · | 1%
CCCCN1C(=O)C(=O)N(CC(=O)NC2CCCc3ccccc32)C1=O (stereo not drawn) | -3 | 5µM* | ? | 10% | 24 | -5%
CCOc1ccc(CCNC(=O)c2ccc3c(=O)[nH]c4c(C(=O)NC(C)C)sc(=S)n4c3c2)cc1 | -9 | 9% | 20% | -13% | · | ?
COc1cc(/C=C2/C(=O)NN(c3ccc(C)c(Cl)c3)C2=O)cc([N+](=O)[O-])c1O | -12 | ? | -18% | · | · | 32µM*
CN1CCN(/C=N/c2sc3c(c2C#N)CCCCC3)CC1 | 3 | ? | 4% | 6% | 9 | ?
CC1(C)COC(c2cccc(C3=NC(C)(C)CO3)n2)=N1 | 2 | 20µM* | 6% | 5% | -1 | -38%
O=C(c1cc2ncc(Br)cn2n1)N1CCOCC1 | 0 | -4% | 20% | -2% | 4 | 20%
COC(=O)[C@@]1(Cc2ccc(F)cc2)[C@H]2c3cc(C(=O)N4CCCC4)n(CCc4ccc(O)c(O)c4)c3C[C@H]2CN1C(=O)c1ccccc1 | · | · | · | 4% | · | 40µM*
O=C(O)CCCN=CC1=C(O)CNC1=O | 6 | 22µM* | -16% | -3% | 0 | -18%
CC(=O)c1c(C)[nH]c(C(=O)CSc2nnc(-c3ccc(Cl)cc3)n2CC2CCCO2)c1C (stereo not drawn) | -2 | 79µM* | 9% | 5% | -15 | -10%
CC(=NNC(=S)Nc1cccc(C)c1)c1ccccn1 | -81* | 50µM* | ? | · | 3 | ·
CCCCNC(=O)c1cnc2c(-c3ccc(OCC)c(OCC)c3)c(C)nn2c1-c1ccccc1 | · | -23% | 51% | 3% | · | -8%
COc1ccc(NC(=S)N2CCN(C/C=C/c3ccccc3)CC2)cc1OC | -14 | -34% | -14% | 6% | -7 | ?
Cc1ccccc1-c1nc(C#N)c(N2CCCCC2)o1 | -23 | ? | 45µM* | · | -8 | 22µM*
